# According to PubChem BioAssay:
# “And” between values parts separate entries of the source, which are not always exact repeats. Equal values may be shown once. More than one record can exist for a structure, and the calls need not agree. The source made the active and inactive calls.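 The calls were made as follows, unless noted: active = inhibition at or above 50% relative to wild type and mutant plate controls; inactive = inhibition below 50%.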
# How the values were obtained:
# [1] = inhibitors of TNFa-induced NFkB p65 translocation, primary screen, imaging, HUVEC, MLSMR starter and 10KST1 sets (AID 438;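 active = inhibition above 20% together with a positive visual image hit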;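 also: compound added about 3h40 before a 20 min TNFalpha stimulation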;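 as to inhibition: signal is the nuclear over cytoplasmic p65 intensity ratio per well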); details: HUVEC TNFa-induced p65 nuclear translocation; cell count: measured here: nuclei count (cytotoxicity indicator), at 2.08 µM; inhibition: at 2 µM, stronger effect = higher value, 0% TNFa-plus-vehicle, 100% no-TNFa wells
# [2] = reduction of polyQ htt aggregates in cells – imaging, exon1htt(103Q)mCFP cells, high-content imaging, primary screen (AID 483;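 active = visual image review flags a hit and inhibition of aggregation exceeds 20%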;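 also: compound exposure lasted 3 days before fixation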;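 as to nuclei count: percent of the per-plate median nuclei count of sample wells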); details: exon1htt(103Q)mCFP cell line, aggregate imaging, at 2 µM; inhibition of aggregation: stronger effect = higher value; nuclei count: measured here: cell count, toxicity
# [3] = endothelial E-selectin expression blockers – imaging, HUVEC, immunofluorescence, MLSMR starter and 10KST1 sets, primary screen (AID 487;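 active = visually confirmed hit in the image check and inhibition above 20%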;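 as to inhibition: signal is fraction of cell area covered by stained E-selectin grains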;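 as to nuclei count: 100% = median nuclei count of all wells on the same plate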); details: HUVEC TNFalpha-induced E-selectin immunofluorescence imaging, at 2 µM; inhibition: stronger effect = higher value; nuclei count: measured here: cell number, toxicity
# [4] = Primary imaging screen for DUSP6 inhibitors that restore phospho-Erk in transfected HeLa cells, chemical complementation (AID 609;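 active = compounds giving at least 50% inhibition in the cell-based MKP-3 phosphatase rescue imaging test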;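 as to inhibition: phospho-Erk level distribution per well compared with pooled transfected vehicle control wells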); details: HeLa MKP-3 transfected, phospho-Erk imaging KS statistic, at 10 µM, cells stimulated with TPA for 15 min
# [5] = target: Dual specificity protein phosphatase 6 (Homo sapiens) (UniProt Q16828); assay: as above; details: HeLa MKP-3 transfected, phospho-Erk imaging KS statistic; at 10 µM; stronger effect = higher value; cells stimulated with TPA for 15 min
# Sequence of Dual specificity protein phosphatase 6 (Homo sapiens) (Q16828 whole entry, looked up): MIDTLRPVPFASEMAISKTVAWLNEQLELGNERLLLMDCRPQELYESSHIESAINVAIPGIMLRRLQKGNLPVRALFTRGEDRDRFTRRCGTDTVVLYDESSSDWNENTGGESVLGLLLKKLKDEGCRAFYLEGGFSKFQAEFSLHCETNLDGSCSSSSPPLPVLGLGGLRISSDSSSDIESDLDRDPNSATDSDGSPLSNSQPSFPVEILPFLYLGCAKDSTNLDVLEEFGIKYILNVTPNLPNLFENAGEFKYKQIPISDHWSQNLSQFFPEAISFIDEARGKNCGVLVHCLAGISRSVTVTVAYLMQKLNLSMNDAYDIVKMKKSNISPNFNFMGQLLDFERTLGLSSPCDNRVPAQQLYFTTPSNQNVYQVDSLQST
# [6] = target: Voltage-gated potassium channel subunit beta-2 (Rattus norvegicus) (UniProt P62483); assay: inhibitors of rat Kvbeta2 reductase activity – biochemical, NADPH fluorescence, primary screen (AID 622;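 active = fluorescence slope higher than the sample average by over 3 SD, cut at about -0.22 in these data, passing the limit was not always enough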;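 also: slope of raw intensity against log time taken from 70 to 1610 s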); details: recombinant KvBeta, 4-cyanobenzaldehyde reduction, at 10 µM, stronger effect = higher value
# Sequence of Voltage-gated potassium channel subunit beta-2 (Rattus norvegicus) (P62483 whole entry, looked up): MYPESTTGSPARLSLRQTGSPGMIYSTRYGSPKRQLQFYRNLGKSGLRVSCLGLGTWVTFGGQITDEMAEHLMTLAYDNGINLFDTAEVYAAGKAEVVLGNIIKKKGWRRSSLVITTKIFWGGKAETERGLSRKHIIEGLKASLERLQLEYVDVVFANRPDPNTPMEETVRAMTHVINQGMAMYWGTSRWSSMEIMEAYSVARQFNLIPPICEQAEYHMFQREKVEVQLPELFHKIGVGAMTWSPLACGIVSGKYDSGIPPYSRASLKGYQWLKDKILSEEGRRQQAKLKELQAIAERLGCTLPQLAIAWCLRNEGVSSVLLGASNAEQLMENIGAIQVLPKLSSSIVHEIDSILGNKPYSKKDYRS
# [7] = target: Voltage-gated potassium channel subunit beta-2 (Rattus norvegicus) (UniProt P62483); assay: enhancers of rat Kvbeta2 NADPH turnover – biochemical, NADPH fluorescence, primary screen (AID 623;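 active = NADPH fluorescence slope more negative than the mean of all samples by about 3 SD, 99.7% confidence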;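 also: fluorescence intensity change per second fitted from 20 to 320 s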); details: Recombinant KvBeta, NADPH fluorescence decrease slope, 10 min; at 10 µM; stronger effect = lower value
# [8] = target: Alpha-2C adrenergic receptor (Homo sapiens) (UniProt P18825); assay: compounds altering alpha2C-coupled GIRK flux – cell-based, HEK293 alpha2C/GIRK1/2, thallium flux, primary screen (AID 624;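 active = fluorescence slope after compound addition differing from the mean of all screened samples at 99.7% confidence, in either direction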;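 also: slope of fluorescence ratio to pre-addition baseline per second over 15 to 24 s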); details: thallium flux BTC fluorescence, at 10 µM, actives lie on both sides
# Sequence of Alpha-2C adrenergic receptor (Homo sapiens) (P18825 whole entry, looked up): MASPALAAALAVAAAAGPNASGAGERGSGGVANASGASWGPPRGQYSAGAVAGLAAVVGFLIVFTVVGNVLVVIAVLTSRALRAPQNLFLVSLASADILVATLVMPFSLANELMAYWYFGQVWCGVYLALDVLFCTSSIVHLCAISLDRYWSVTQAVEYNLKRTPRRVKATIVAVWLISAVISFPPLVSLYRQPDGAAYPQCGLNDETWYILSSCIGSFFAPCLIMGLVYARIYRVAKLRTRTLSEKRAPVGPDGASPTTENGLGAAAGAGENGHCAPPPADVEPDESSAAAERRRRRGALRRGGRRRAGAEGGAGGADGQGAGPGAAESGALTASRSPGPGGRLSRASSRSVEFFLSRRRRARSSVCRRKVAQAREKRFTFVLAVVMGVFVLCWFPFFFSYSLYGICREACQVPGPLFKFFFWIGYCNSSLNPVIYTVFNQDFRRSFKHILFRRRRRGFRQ
# [9] = inhibitors of larval lipid processing in zebrafish, primary screen, whole organism, PED6 fluorescence, gall bladder and intestine (AID 686;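 active = a full or partial loss of lipid-probe fluorescence in the fish gall bladder, intestine or both, judged by eye; inactive = no fluorescence loss, or compound toxic to the fish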;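 also: larvae 5 to 7 days old with five fish per well; signal comes from phospholipase A2 cleavage of quenched PED6 carried via bile; overnight exposure to compound and PED6 before scoring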); details: Zebrafish larvae PED6 lipid processing, fluorescence scoring; screened at 20 µM (by protocol)
# [10] = loss of swimming-algae plug formation – whole organism, Chlamydomonas reinhardtii, WT vs cilia-less mutant, absorbance, 96-well, primary screen (AID 463189); details: Chlamydomonas reinhardtii gravitaxis, OD600 absorbance, 2 days; at 10 µM; stronger effect = higher value;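 also: 0% = wild type cc124 cells in DMSO and 100% = ciliumless bld1 mutant cells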
# [11] = blockers of RIG-like receptor reporter activation – cell-based, Sendai virus stimulus, luciferase, 10K MLSCN set, TLR/RLR signaling modifier project, primary screen (AID 602276;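 active = inhibition at or above 50% at 10 µM; inactive = inhibition below 50%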;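 also: firefly luciferase from ISG56 promoter only with Renilla not read in this screen; 0% = Sendai virus plus DMSO and 100% = medium plus DMSO without virus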); details: HEK293 RL24 IRF3 luciferase reporter, at 10 µM, stronger effect = higher value
# [12] = TLR3 IRF3 reporter activation blockers – cell-based, poly I:C stimulus, luciferase, 10K MLSCN set, primary screen (AID 602277;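 active = inhibition of the reporter signal at or above 50%; inactive = inhibition below 50%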); details: HEK293-TLR3 RL24 IRF3 luciferase reporter, at 10 µM, stronger effect = higher value
# [13] = measured here: cell density z-score
# [14] = measured here: nuclear c-Myc green intensity z-score
# [15] = measured here: nuclear pErk red intensity z-score, stronger effect = higher value
SMILES,cell count [1],inhibition [1],inhibition of aggregation [2],nuclei count [2],inhibition [3],nuclei count [3],"z-score [4, 13]","z-score [4, 14]","z-score [4, 15]",inhibition [5],fluorescence slope [6],NADPH fluorescence slope [7],slope [8],outcome [9],inhibition [10],inhibition [11],inhibition [12]
NNC(=O)c1ccncc1,640,1.1% (inactive),-3.3% (inactive),113%,-58.5% (inactive),126%,1.92,0.875,-1.14,16.8% (inactive),-0.467 (inactive),-6.4e-05 (inactive),0.00499 (inactive),inactive,2.05% (inactive),13.6% (inactive),39.7% (inactive)
CC(NCCc1ccc(O)cc1)C(O)c1ccc(O)cc1 (stereo not drawn),713,-4.6% (inactive),-2.5% (inactive),107%,-109% (inactive),123%,0.779,0.516,-1.29,1.48% (inactive),-0.474 (inactive),-9.7e-05 (inactive),0.00504 (inactive),inactive,4.91% (inactive),7.45% (inactive),39.2% (inactive)
COc1ccccc1-n1c(=O)c2c3c(sc2n2c(SC(C)C)nnc12)CCC3,643,-11.3% (inactive),31.3% (active),93.7%,-68% (inactive),145%,1.45,-1.07,1.13,-11% (inactive),-0.248 (inactive),1.3e-05 (inactive),0.005 (inactive),inactive,34.4% (inactive),0.779% (inactive),20.4% (inactive)
Cc1[nH]c2ccc(F)cc2c(=O)c1SC(F)(F)C(F)C(F)(F)F (stereo not drawn),491,-1.1% (inactive),4% (inactive),77.7%,-48.3% (inactive),123%,-0.588,0.342,-0.414,2.46% (inactive),-0.42 (inactive),-3.8e-05 (inactive),0.0059 (inactive),inactive,-4.7% (inactive),14.5% (inactive),20.3% (inactive)
CCOC(=O)c1[nH]c2ccc(Br)cc2c1NC(=O)CCN1CCC(C(=O)OCC)CC1,566,-16.7% (inactive),2.2% (inactive),96.4%,-91.6% (inactive),130%,1.13,-1.08,0.103,-0.674% (inactive),-0.523 (inactive),-2.9e-05 (inactive),0.00522 (inactive),inactive,15.3% (inactive),7.83% (inactive),-1.42% (inactive)
CCCCOc1cc(C(=O)NCCN(CC)CC)c2ccccc2n1,511 and 578,-5.3% (inactive) and -4.6% (inactive),9.3% (inactive) and -1.1% (inactive),92.4% and 92.8%,13% (inactive) and -47.1% (inactive),125% and 129%,-0.0512 and 0.242,1.21 and -0.093,0.116 and 1.52,11.3% (inactive) and -6.41% (inactive),-0.452 (inactive) and -0.465 (inactive),-7.4e-05 (inactive) and -5.9e-05 (inactive),0.00498 (inactive) and 0.00574 (inactive),inactive,1.51% (inactive) and 12.2% (inactive),4.17% (inactive) and 5.36% (inactive),54.6% (active) and 61.4% (active)
CCOC(=O)C1CCN(c2nc3ccccc3nc2C(C#N)C(=O)OCCOC)CC1 (stereo not drawn),436,-5.7% (inactive),12.8% (inactive),81%,-67.9% (inactive),120%,0.586,0.396,0.0352,-11.5% (inactive),-0.529 (inactive),2.1e-06 (inactive),0.00561 (inactive),inactive,-22.9% (inactive),13.3% (inactive),3.22% (inactive)
C=C1[C@@H](C)C2[C@H](Cc3ccccc3)NC(=O)[C@]23OC(=O)CC[C@H](O)CCC[C@H](C)C/C=C/[C@H]3[C@@H]1O (stereo partly drawn),573,-22.6% (inactive),25.7% (inactive),42.3%,-47.4% (inactive),104%,-1.85,0.937,1.72,5.42% (inactive),-0.464 (inactive),-6.3e-05 (inactive),0.00486 (inactive),inactive,-3.13% (inactive),7.56% (inactive),45.8% (inactive)
CN1CCN(/C=N/c2sc3c(c2C#N)CCCCC3)CC1,536,-4.8% (inactive),2.6% (inactive),116%,-74.7% (inactive),108%,-3.34,0.909,1.9,-4.27% (inactive),-0.42 (inactive),-6e-06 (inactive),0.00496 (inactive),inactive,135% (active),-35.3% (inactive),-83.9% (inactive)
CCOC(=O)C1=C(C)N=C2SC(C)C(=O)N2C1c1cccc(F)c1 (stereo not drawn),400,-2.2% (inactive),9.9% (inactive),102%,-10.3% (inactive),139%,-0.692,0.668,0.0738,5.42% (inactive),-0.448 (inactive),-0.000135 (inactive),0.00424 (inactive),inactive,-0.443% (inactive),25.4% (inactive),20.1% (inactive)
Cc1nn(C)cc1C1C2=C(CC(C)(C)CC2=O)OC2=C1C(=O)CC(C)(C)C2,616,-2.2% (inactive),2.2% (inactive),108%,-77.9% (inactive),140%,0.812,0.307,-0.678,2.46% (inactive),-0.337 (inactive),-6.9e-06 (inactive),0.00477 (inactive),inactive,1.65% (inactive),10.6% (inactive),18% (inactive)
COc1ccc(CCN(C)CCCC(C#N)(c2cc(OC)c(OC)c(OC)c2)C(C)C)cc1OC (stereo not drawn),602,1.1% (inactive),6% (inactive),88.6%,-34.1% (inactive),114%,2.13,0.829,-0.736,30.1% (inactive),-0.466 (inactive),-1e-05 (inactive),0.00502 (inactive),inactive,4.56% (inactive) and -3.63% (inactive),3.72% (inactive),17% (inactive)
Cc1cc(C)nc(NC2=NCC(=O)N2c2ccc(Cl)cc2)n1,641,-3.3% (inactive),-9.6% (inactive),111%,-78.7% (inactive),107%,0.855,0.968,-1.07,13.9% (inactive),-0.492 (inactive),-1.6e-05 (inactive),0.00625 (inactive),inactive,-3.81% (inactive),15.2% (inactive),17.2% (inactive)
CNCCCC12CCC(c3ccccc31)c1ccccc12,541,-4.8% (inactive),19.8% (inactive),83.4%,-80.6% (inactive),114%,-1.24,0.435,1.73,3.45% (inactive),-0.501 (inactive),-9.7e-05 (inactive),0.00463 (inactive),inactive,6.33% (inactive) and 2.26% (inactive),-23.6% (inactive),55.4% (active)
Cc1nc2sccn2c(=O)c1CCN1CCC(=C(c2ccccc2)c2ccc(F)cc2)CC1,635,-7.7% (inactive),5% (inactive),114%,-100% (inactive),123%,-1.15,0.767,0.616,17.3% (inactive),-0.433 (inactive),-1.2e-05 (inactive),0.00383 (inactive),inactive,24.7% (inactive) and 164% (active),18.4% (inactive),19.4% (inactive)
CN1C(C(=O)Nc2ccccn2)=C(O)c2ccccc2S1(=O)=O,593 and 424,-2.6% (inactive) and -16.7% (inactive),-13.6% (inactive),111%,-30.1% (inactive) and -244% (inactive),112% and 218%,0.668 and -0.761,0.887 and -0.948,-0.364 and 0.452,11.3% (inactive) and 2.71% (inactive),-0.457 (inactive) and -0.395 (inactive),1.6e-05 (inactive) and -1.1e-05 (inactive),0.00561 (inactive) and 0.00377 (inactive),inactive,7.21% (inactive) and 26% (inactive) and -1.23% (inactive),-0.169% (inactive),-2.96% (inactive)
Nc1ccc(S(=O)(=O)c2ccc(N)cc2)cc1,511,-1.5% (inactive),0.3% (inactive),103%,-20.6% (inactive),106%,-0.829,0.112,0.308,16.8% (inactive),-0.465 (inactive),3.3e-05 (inactive),0.00573 (inactive),inactive,8.87% (inactive),-3.01% (inactive),11.3% (inactive)
CCOC(=O)c1[nH]c2ccccc2c1NC(=O)CCN1CCN(C(=O)OCC)CC1,626,-1.9% (inactive),-2.8% (inactive),104%,1% (inactive),144%,-1.64,0.13,1.55,-5.26% (inactive),-0.344 (inactive),-4.4e-05 (inactive),0.00527 (inactive),inactive,-5.66% (inactive),14.7% (inactive),19.4% (inactive)
CCc1cc2c(=O)c(-c3cscn3)coc2cc1O,406,-6.1% (inactive),-9.9% (inactive),59.7%,-99% (inactive),103%,-2.75,2.51,-1.53,1.98% (inactive),-0.528 (inactive),4e-05 (inactive),0.00552 (inactive),inactive,-8.67% (inactive),20.6% (inactive),26.3% (inactive)
